Results filed as inconclusive are left out. The source made the active and inactive calls. How the source made its calls: active means hit-call score of the fitted dose curve at least 0.9, where 1 is the maximum; inconclusive means response in the unintended direction; inactive means score below 0.9.
Test: ATG_M_19_EcoTox2: Attagene TRANS-FACTORIAL EcoTox-2 HepG2 Assay for M19 Transcription Factor (Internal Marker)
Method: ATG_EcoTox2 is a cell-based, multiplexed assay created by modifying the existing Attagene TRANS-FACTORIAL system to include a panel of nuclear receptors from some or all the following species: human (Homo sapiens), african clawed frog (Xenopus laevis), rainbow trout (Oncorhynchus mykiss), japanese medaka (Oryzias latipes), and zebrafish (Danio rerio). The ECOTOX2-FACTORIAL format uses HepG2, a human liver cell line, with measurements taken at 24 hours after chemical dosing in a 24-well plate. ATG_M_19_EcoTox2 is one of 29 assay components calculated in the ATG_EcoTox2 assay. It is designed to make measurements of mRNA induction, a form of inducible reporter, as detected with fluorescence intensity signals by Reverse transcription polymerase chain reaction (RT-PCR) and Capillary electrophoresis technology.The assay endpoint ATG_M_19_EcoTox2 was analyzed in the positive analysis fitting direction relative to DMSO as the negative control and baseline of activity. Using a type of inducible reporter, measures of mRNA for gain-of-signal activity can be used to understand the background control at the transcription factor-level as they relate to the gene. Furthermore, this assay endpoint can be referred to as a secondary readout, because this assay has produced multiple assay endpoints where this one serves a background control function. To generalize the intended target to other relatable targets, this assay endpoint is annotated to the background measurement intended target family, where the subfamily is internal marker.
Human liver HepG2 cells are transiently transfected with multiple reporter transcription units (MRTUs) in 6-well plates using FuGene 6 reagent (Roche; 3 ml FuGene/1 mg DNA). The MRTU constructs are regulated by a cis-regulating element (promoter). Each RTU expresses a GAL4-UAS that regulates the transcription of a nearby target reporter gene sequence. A major difference between the CIS and TRANS system is that in CIS activities of endogenous TFs are measured, whereas the TRANS assay evaluates changes in activities of exogenous, chimeric NR-Gal4 proteins. […] At the end of 24 hour incubation, total RNA was isolated using TriZol reagent (Invitrogen). The isolated RNA is then reverse-transcribed using oligo(dT) primer and Mo-MLV reverse transcriptase (Invitrogen) with DNAse I (Ambion) treatment for 30 min. The one-tenth of the produced cDNA was amplified by PCR using Taq DNA polymerase (Invitrogen) and two reporter sequence-specific primers. […] The fragments were purified using Qiaquick PCR columns (Qiagen), analyzed on an ABI 3130xL genetic analyzer (Applied Biosystems) with peak positions identified by using a set of X-rhodamine (ROX)-labeled MapMarker1000 molecular weight standards (BioVentures). […]

SMILES | outcome
CC(C)(Oc1ccc(CCNC(=O)c2ccc(Cl)cc2)cc1)C(=O)O | inactive
CC(C)(Oc1ccc(Cl)cc1)C(=O)O | inactive
C[C@@H]1C[C@H]2[C@@H]3CCC4=CC(=O)C=C[C@]4(C)[C@@]3(F)[C@@H](O)C[C@]2(C)[C@@]1(O)C(=O)COP(=O)(O)O | inactive
Cc1ccc(C)c(OCCCC(C)(C)C(=O)O)c1 | inactive
